Consider 35 compounds from PubChem BioAssay (NCATS).

Structures are written as SMILES. “And” between values parts separate entries of the source, which are not always exact repeats. Equal entries are not always repeated. Records with an inconclusive call do not appear. Where a structure was tested more than once in an assay, its records may differ in their call. Values without a mark were called inactive. The source made the active and inactive calls. Calls follow the shape of the dose curve; as a rule, active = well fitted inhibition curve with a large enough effect; inconclusive = small, poorly fitted or top-dose-only effect; inactive = flat fitted curve, though single readings scatter.
% is scaled to controls: 0 for no effect and ±100 for the full control effect; potency is read from the fitted curve at half-maximal effect.

For one experiment, the system named is CRL-7250. As to the kind of experiment: Cytotoxic Profiling of Annotated Libraries Using Quantitative High-Throughput Screening (AID 1296008). Also: nearly all actives have a fitted effect of over 60% in size. Particulars: Five cell lines viability, CellTiter-Glo ATP luminescence, 48-72 h; max response: active compounds read low. Summed up:
(§1)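 Compounds were pin-transferred onto cells and incubated 48 or 72 hr at 37 degree Celsius, 95% humidity. CellTiter-Glo was added, plates sat 10 min at room temperature, then ATP-coupled luminescence was imaged as the viability read-out.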
Background: In ATP-based viability assays light output follows the ATP content of the culture.
Take `CC1=C(C(=O)Nc2cc3cn[nH]c3cc2F)C(c2ccc(C(F)(F)F)cc2)CC(=O)N1` (stereo not given): the max response was 1.25% and the compound was called inactive.

On to `NC(=O)c1ccc(N(C(N)=O)c2c(F)cccc2F)nc1-c1ccc(F)cc1F`, for which the max response was -5.46% and 0.374%.

For the compound `Clc1ccc(C2(c3ccc(-c4cn[nH]c4)cc3)CCNCC2)cc1`, the Potency was 3.72 µM (active) and 7.31 µM (active).

With `CC[C@]1(O)C[C@H]2CN(CCC3=c4ccccc4=N[C]3[C@@](C(=O)OC)(c3cc4c(cc3OC)N(C)[C@H]3[C@@](O)(C(N)=O)[C@H](O)[C@]5(CC)C=CCN6CC[C@]43[C@@H]65)C2)C1`, the Potency is 93.5 nM (active).

Turning to `NS(=O)(=O)c1cc(Cl)c(Cl)c(S(N)(=O)=O)c1`, the max response is 0.0999% and the result was inactive.

With `C[C@H](c1ccc(F)cc1CCCC(=O)O)N(c1cc(F)ccc1F)S(=O)(=O)c1ccc(Cl)cc1`, the max response was -0.7% and -8.45%.

With `COc1nccc(-c2c(-c3ccc(F)cc3)ncn2C2CCC(O)CC2)n1` (stereo not given), the max response was 2.19% and -0.385%.

Consider `CC(C)(OCc1nn(Cc2ccccc2)c2ccccc12)C(=O)O`, for which the max response is 1.06% and the result was inactive.

Regarding `COc1ccc(CCC(=O)Nc2nc3ccc(Cl)cc3s2)cc1OC`, the max response was 1.51% and -1.65%.

`c1cc(OCCN2CCCCC2)cc(-c2n[nH]c3ccc(-c4ncn[nH]4)cc23)c1`: the max response is -3.49% and the call was inactive.

Consider `CCN1CCN(c2ccc(Nc3cc(N(C)C(=O)Nc4c(Cl)c(OC)cc(OC)c4Cl)ncn3)cc2)CC1`, for which the Potency is 7310 nM (active).

Take `CN(C)c1nc(Cc2ccc(NC(=O)c3ccc(C(F)(F)F)cc3)cc2)nc(N(C)C)c1CC(=O)O`: the compound was called inactive.

For `CN1c2ccccc2C(=O)N2CCc3c([nH]c4ccccc34)C21` (stereo not given), the max response was 4.95%.

As to `Cc1ccccc1C(C(=O)NC1CCCCC1)N(C(=O)CNc1ccc(C#N)cc1)c1cccc(F)c1` (stereo not given), the max response is 4.34% and the compound was classed as inactive.

`Cc1ccc2c(c1)c1c(n2CCc2ccc(C)nc2)CCN(C)C1`: the compound was called inactive.

Turning to `C[C@@]1(c2cc(-c3cncnc3)c(F)cc2F)CCSC(N)=N1`, the max response is 3.38% and -17.5%.

Turning to `Cc1cnc(-c2cc(N3CCN(C(=O)CCS(C)(=O)=O)CC3)ncc2Cl)c(C)c1`, the max response was 2.67% and the outcome was inactive.

Regarding `CCN1C[C@H](C)n2c(c(O)c3c(=O)n(Cc4ccc(F)c(Cl)c4)nc(C(=O)NC)c32)C1=O`, the max response was -6.85% and the call was inactive.

With `CNc1nc(Nc2ccc(C(=O)N3CCOCC3)cc2OC)ncc1Cl`, the max response is 2.63% and -2.16%.

As for `CC1CCN(c2cc(N3CCN(C)CC3)ccc2NC(=O)c2cc(C#N)c[nH]2)CC1`, the compound was classed as inactive.

As for `Cc1cc2c(cc1C1(c3ccc(C(=O)O)cn3)CC1)C(C)(C)CCC2(C)C`, the compound was classed as inactive.

For `c1ccc(CNc2nc(N3CCOc4ccccc43)nc3c2CCCC3)cc1`, the max response was 3.99% and the compound was called inactive.

As for `COc1ccnc(CS(=O)c2nc3ccc(OC(F)F)cc3[nH]2)c1OC` (stereo not given), the max response was 3.58%.

`O=C(CO)N1CCC(c2[nH]nc(-c3ccc(Cl)cc3)c2-c2ccncn2)CC1`: the max response was 0.635% and -7.11%.

`COc1nc(C)cnc1NS(=O)(=O)c1cccnc1-c1ccc(-c2nnco2)cc1`: the max response was 1.92% and 1.59%.

With `CCCCn1c(=O)n(Cc2ccccc2F)c(=O)c2[nH]c(Cc3ccc(NC(C)=O)cc3)nc21`, the max response is -20% and 4.17%.

As for `COC(=O)N1CCN(Cc2cccc(NC(=O)Nc3ccc(C)nc3)c2F)CC1`, the max response was -17.2% and the call was inactive.

Take `Nc1ccc(-c2ccc3ncc4ccc(=O)n(-c5cccc(C(F)(F)F)c5)c4c3c2)cn1`: the Potency is 46.1 nM (active) and the max response was -76.7%.

The subject of a further experiment is HEK293. The experiment is described as above. The conditions noted are these: Five cell lines viability, CellTiter-Glo ATP luminescence, 48-72 h; max response: active compounds read low. Summed up: as §1
Consider `Cc1cnc(Nc2cccc(CN3CCOCC3)c2)nc1Nc1cccc(S(=O)(=O)NC(C)(C)C)c1`, for which the compound was classed as inactive.

As to `CS(=O)(=O)c1ccc(C2=C(c3ccccc3)C(=O)OC2)cc1`, the call was inactive.

Regarding `O=C(O)CCNc1cc(N2CCc3ccccc3CC2)nc(-c2ccccn2)n1`, the max response was 1.95% and -5.12%; the call was inactive.

Consider `CCn1c(-c2nonc2N)nc2cncc(CNC3CCNCC3)c21`, for which the Potency was 10.5 µM (active) and 2.31 µM (active).

Take `Cn1c(=O)c(-c2c(Cl)cccc2Cl)cc2cnc(Nc3cccc(C(=O)O)c3)nc21`: the Potency was 2.31 µM (active) and the max response is -22.7%.

Regarding `CC1(C)CC(=O)c2c(C(F)(F)F)nn(-c3ccc(C(N)=O)c(NC4CCC(O)CC4)c3)c2C1` (stereo not given), the Potency was 52.6 nM (active) and 58 nM (active).

On to `COc1cc(Nc2nc3ccccc3nc2NS(=O)(=O)c2ccc(NC(=O)c3ccc(C)c(OC)c3)cc2)cc(OC)c1`, for which the compound was called inactive.

Take `CC1=C(C(=O)Nc2cc3cn[nH]c3cc2F)C(c2ccc(C(F)(F)F)cc2)CC(=O)N1` (stereo not given): the call was inactive.

Take `NC(=O)c1ccc(N(C(N)=O)c2c(F)cccc2F)nc1-c1ccc(F)cc1F`: the max response was -4.84% and -3.96%.

On to `Clc1ccc(C2(c3ccc(-c4cn[nH]c4)cc3)CCNCC2)cc1`, for which the Potency was 5.26 µM (active) and 10.3 µM (active).

Regarding `CC[C@]1(O)C[C@H]2CN(CCC3=c4ccccc4=N[C]3[C@@](C(=O)OC)(c3cc4c(cc3OC)N(C)[C@H]3[C@@](O)(C(N)=O)[C@H](O)[C@]5(CC)C=CCN6CC[C@]43[C@@H]65)C2)C1`, the Potency is 0.0166 µM (active).

Turning to `NS(=O)(=O)c1cc(Cl)c(Cl)c(S(N)(=O)=O)c1`, the max response is 0.982% and the compound was classed as inactive.

For `C[C@H](c1ccc(F)cc1CCCC(=O)O)N(c1cc(F)ccc1F)S(=O)(=O)c1ccc(Cl)cc1`, the max response was -10.5% and the compound was called inactive.

On to `COc1nccc(-c2c(-c3ccc(F)cc3)ncn2C2CCC(O)CC2)n1` (stereo not given), for which the max response was -17.3% and the compound was classed as inactive.

As for `CC(C)(OCc1nn(Cc2ccccc2)c2ccccc12)C(=O)O`, the max response is 0.564% and the call was inactive.

On to `COc1ccc(CCC(=O)Nc2nc3ccc(Cl)cc3s2)cc1OC`, for which the max response was -26%.

Consider `CCN1CCN(c2ccc(Nc3cc(N(C)C(=O)Nc4c(Cl)c(OC)cc(OC)c4Cl)ncn3)cc2)CC1`, for which the Potency was 16.4 µM (active).

In the case of `CN(C)c1nc(Cc2ccc(NC(=O)c3ccc(C(F)(F)F)cc3)cc2)nc(N(C)C)c1CC(=O)O`, the max response was 3.18% and the outcome was inactive.

Consider `CN1c2ccccc2C(=O)N2CCc3c([nH]c4ccccc34)C21` (stereo not given), for which the Potency was 1.64 µM (active) and the max response is -2.28%.

On to `Cc1ccc2c(c1)c1c(n2CCc2ccc(C)nc2)CCN(C)C1`, for which the Potency is 14.6 µM (active) and the max response is -7.19%.

`C[C@@]1(c2cc(-c3cncnc3)c(F)cc2F)CCSC(N)=N1`: the max response was 1.85% and -22.9%.

On to `Cc1cnc(-c2cc(N3CCN(C(=O)CCS(C)(=O)=O)CC3)ncc2Cl)c(C)c1`, for which the max response was 2.19% and the compound was called inactive.

Consider `CCN1C[C@H](C)n2c(c(O)c3c(=O)n(Cc4ccc(F)c(Cl)c4)nc(C(=O)NC)c32)C1=O`, for which the max response is 1.12% and the compound was classed as inactive.

As to `CNc1nc(Nc2ccc(C(=O)N3CCOCC3)cc2OC)ncc1Cl`, the max response is 3.56% and -22.4%.

Consider `CC1CCN(c2cc(N3CCN(C)CC3)ccc2NC(=O)c2cc(C#N)c[nH]2)CC1`, for which the max response is 0.425%.

On to `Cc1cc2c(cc1C1(c3ccc(C(=O)O)cn3)CC1)C(C)(C)CCC2(C)C`, for which the max response is -8.08%.

`COc1ccnc(CS(=O)c2nc3ccc(OC(F)F)cc3[nH]2)c1OC` (stereo not given): the compound was classed as inactive.

Take `O=C(CO)N1CCC(c2[nH]nc(-c3ccc(Cl)cc3)c2-c2ccncn2)CC1`: the max response is -13.1% and -1.15%.

As to `COc1nc(C)cnc1NS(=O)(=O)c1cccnc1-c1ccc(-c2nnco2)cc1`, the result was inactive.

Turning to `CCCCn1c(=O)n(Cc2ccccc2F)c(=O)c2[nH]c(Cc3ccc(NC(C)=O)cc3)nc21`, the max response was -5.59% and -2.73%.

With `Nc1ccc(-c2ccc3ncc4ccc(=O)n(-c5cccc(C(F)(F)F)c5)c4c3c2)cn1`, the Potency is 0.0132 µM (active).
